# From the supplement of paper PMC3334620
# The full ranking holds about 33,000 sequences; the median of “E-score (-0.5 to 0.5)” is about -0.054, and the highest 2% start at about 0.39. The list comes from a sample in which the highest values are over-represented; it also holds similar and randomly drawn sequences.
# Target: Ylr278c (UniProt Q05854)
# Test: PBM E-score (8-mer binding enrichment) (E-score (-0.5 to 0.5)); higher = stronger / more preferred TF binding
# Settings: protein concentration: 200 nM; construct: GST-DNA-binding domain
# Method in brief: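 Yeast transcription factors carrying a GST tag, as full-length proteins or DNA-binding domains, were produced by PURExpress in vitro transcription/translation. About 100-200 nM protein was applied to universal all-10-mer Agilent arrays, double-stranded by primer extension on fresh or once-stripped slides. Bound protein was detected with fluorescent anti-GST, and scans were normalised with masliner. The Universal PBM Analysis Suite gave each ungapped eight-base word, pooled with its reverse complement, an E-score, a modified Wilcoxon-Mann-Whitney statistic.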
# Sequence of UniProt Q05854 (Q05854 whole entry): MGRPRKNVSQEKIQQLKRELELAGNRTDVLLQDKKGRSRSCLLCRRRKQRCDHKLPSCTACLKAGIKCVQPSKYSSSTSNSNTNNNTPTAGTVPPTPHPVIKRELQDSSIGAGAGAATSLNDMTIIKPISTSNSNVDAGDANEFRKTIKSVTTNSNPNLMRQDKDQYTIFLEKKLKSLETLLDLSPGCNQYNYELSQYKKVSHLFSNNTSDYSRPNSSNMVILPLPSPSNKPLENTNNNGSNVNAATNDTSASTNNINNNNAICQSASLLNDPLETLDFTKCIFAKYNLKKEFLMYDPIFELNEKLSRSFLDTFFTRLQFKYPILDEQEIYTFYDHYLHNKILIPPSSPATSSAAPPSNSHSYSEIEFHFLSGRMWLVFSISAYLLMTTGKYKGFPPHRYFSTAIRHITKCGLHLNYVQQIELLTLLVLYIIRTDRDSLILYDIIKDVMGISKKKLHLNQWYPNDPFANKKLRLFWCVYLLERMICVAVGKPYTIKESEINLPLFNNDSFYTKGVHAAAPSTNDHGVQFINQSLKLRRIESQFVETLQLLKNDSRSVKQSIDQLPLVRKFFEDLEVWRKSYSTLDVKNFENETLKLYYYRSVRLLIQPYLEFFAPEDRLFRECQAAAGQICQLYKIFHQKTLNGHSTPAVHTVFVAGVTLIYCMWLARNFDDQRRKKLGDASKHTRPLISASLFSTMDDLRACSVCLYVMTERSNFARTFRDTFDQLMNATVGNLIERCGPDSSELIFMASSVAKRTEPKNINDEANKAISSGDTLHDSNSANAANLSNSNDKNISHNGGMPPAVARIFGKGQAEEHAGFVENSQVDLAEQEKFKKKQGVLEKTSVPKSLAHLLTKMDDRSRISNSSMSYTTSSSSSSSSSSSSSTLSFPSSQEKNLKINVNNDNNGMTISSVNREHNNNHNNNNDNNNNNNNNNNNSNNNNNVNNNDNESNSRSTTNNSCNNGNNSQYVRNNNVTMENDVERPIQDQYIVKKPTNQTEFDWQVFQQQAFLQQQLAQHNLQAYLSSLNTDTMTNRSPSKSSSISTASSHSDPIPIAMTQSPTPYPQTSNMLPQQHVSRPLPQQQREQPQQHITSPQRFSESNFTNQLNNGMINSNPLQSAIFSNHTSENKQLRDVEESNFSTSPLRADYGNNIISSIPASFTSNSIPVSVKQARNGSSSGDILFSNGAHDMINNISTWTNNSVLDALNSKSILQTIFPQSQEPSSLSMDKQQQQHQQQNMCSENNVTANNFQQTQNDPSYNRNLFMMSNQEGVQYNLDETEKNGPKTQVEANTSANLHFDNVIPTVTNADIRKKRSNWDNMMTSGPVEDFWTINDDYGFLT
row,Sequence,PBM E-score
1,ACCGGCCA,0.169
2,CCGACGGA,0.425
3,TCATCGCA,-0.0812
4,CTTTCGGC,0.239
5,GCGAGTCA,-0.0556
6,AGCGCCAT,-0.199
7,AGCCGGAT,0.404
8,CCGATTCC,0.393
9,AGCGGACC,0.252
10,ATTTCCAG,0.0814
11,CGACCGGA,0.409
12,CTTCAACC,-0.0749
13,AGTCGGAA,0.408
14,CGTATCTC,0.148
15,CACCGGCG,0.383
16,AAGGCCGA,0.4
17,GCGATCCC,0.0902
18,CAATCCGA,0.251
19,AAATGTGA,-0.146
20,CCCGGAAG,0.39
21,AGGTAACG,-0.0647
22,AAATCAGT,0.0231
23,CCAAAGCA,-0.107
24,GGACCAAA,0.187
25,GGCCGACA,0.248

row,Sequence,PBM E-score
1,ATTTTCCG,0.421
2,TCGGAGAA,0.465
3,ATCTAGTG,-0.173
4,ACGGGATC,0.109
5,AGGAGTTC,0.109
6,AACCCGAT,0.29
7,CGAGTCCG,0.391
8,CACCGGAG,0.443
9,ACACAAGA,-0.0979
10,ACCGGAAT,0.389
11,GAGCCGCA,0.0873
12,AACCCCGT,0.381
13,AATTAGCT,0.0507
14,AGGAGCAG,-0.00465
15,CTCTCCGC,0.325
16,GTGGAGAA,-0.0956
17,ACGGACTA,0.315
18,CCGGATAC,0.384
19,CGTCTCTC,-0.00934
20,GTCCGCGA,0.313
21,ACCGGCGT,0.3
22,ATCGCTTG,-0.321
23,TGCCGTAA,-0.0603
24,ACAGACTC,-0.109
25,CTCCGGAG,0.481

row,Sequence,PBM E-score
1,CGGACCCG,0.394
2,AGGGGTTA,-0.171
3,AATATCCA,0.0239
4,GTTCCGTA,0.264
5,CGCAACAC,0.111
6,AAGATTCT,-0.242
7,CGCCCGGA,0.435
8,ACCGAACA,0.0403
9,CATTGGGA,-0.198
10,TCTACCCA,-0.14
11,GAATCCGA,0.368
12,ACCTCCAA,-0.209
13,CACCGGCA,0.328
14,CCCGCGGA,0.409
15,CCTCGGAA,0.39
16,CGGAACAA,0.427
17,CCGTTGAG,0.0643
18,ACGGCGCC,0.184
19,AAAAGGTG,-0.196
20,ACCTAACC,0.0688
21,AGGGCCCA,0.00775
22,CGTTGGAA,-0.0729
23,ACTCCGCA,0.452
24,GAGCATTA,-0.111
25,GTGTGGTA,-0.165

row,Sequence,PBM E-score
1,GGGCGGAC,0.399
2,ATCCGCCC,0.291
3,GATCGGGA,0.227
4,AATCCGGT,0.442
5,GCCGAAAA,0.359
6,ACGCGGAT,0.23
7,CAATTCCA,-0.0617
8,CGGTCCGC,0.38
9,CTGTCCGA,0.335
10,GTCAGATA,-0.151
11,GACTGCGA,0.0431
12,TATTCCGA,0.453
13,AGGCCGAC,0.324
14,CCTAAGAA,-0.261
15,CGACCTAG,0.02
16,AGCGCAGG,0.169
17,ACGTCCGA,0.346
18,CTAACAAC,-0.0734
19,AGGACCGC,0.227
20,ATGTGGGA,-0.101
21,AATGCGGA,0.396
22,CCCCGACC,0.28
23,AACCCCCG,0.26
24,CGGAGCCG,0.427
25,GGATCGCA,-0.0558

row,Sequence,PBM E-score
1,AAGCCCGC,0.266
2,CAATGGTG,-0.248
3,CTGAATTC,-0.0397
4,CACCGGTG,0.306
5,CAGCCGGC,0.296
6,ATTCCGTA,0.33
7,TTAACCAA,-0.136
8,ACTCCTTA,-0.0802
9,ACTGCATC,-0.142
10,ATACCGGG,0.334
11,GCCTCCAC,-0.044
12,AGAATTCC,0.283
13,CCGACGCG,0.394
14,AGCTTAAG,-0.229
15,TAGTAGCA,-0.0836
16,GGGGTCAC,-0.0137
17,CGGATTCC,0.427
18,TCCGGAGA,0.483
19,ACCTCCGA,0.454
20,ACGCCGGC,0.421
21,CTCCGCAG,0.418
22,GCTCGGAA,0.338
23,ATATCGGA,0.391
24,CTGCGACA,0.094
25,CATCGGTA,0.261

row,Sequence,PBM E-score
1,CACCGGAC,0.439
2,ACAGGGCC,0.0175
3,CACAGATC,-0.0312
4,AGGAAATC,0.178
5,CATCGGAG,0.457
6,CGGAGGAG,0.417
7,GACCGGGA,0.359
8,AAACCCCC,-0.0651
9,AGGAGCCG,-0.0181
10,GCGGAGAA,0.436
11,CGAACGGA,0.312
12,TCTCGAAA,-0.21
13,ATTCCGCC,0.418
14,CCGCGGAA,0.414
15,CAGCCGGA,0.434
16,ACTCCCCG,0.338
17,GATTCCGA,0.413
18,CGGACGAA,0.332
19,AAACTCCA,0.176
20,CAACTTCC,0.22
21,ATGACGAG,-0.153
22,ACTTAAGG,-0.105
23,ATACGGAT,0.256
24,CAGAATCG,0.00258
25,CGAAGGCA,-0.0856

row,Sequence,PBM E-score
1,GTCACGAA,-0.0546
2,TGGAACAA,-0.206
3,CGATTTTC,0.153
4,ATTGCTCC,0.256
5,TGGAGCCA,-0.194
6,AGGAGAAC,-0.00067
7,CCGGGGCG,0.42
8,CCGGATTC,0.405
9,AATCCGGC,0.425
10,CGGAATAC,0.423
11,CCACTTCC,0.0941
12,GCTGCACC,0.00051
13,AAACAGCA,0.0669
14,CGGAGGTC,0.443
15,ATGCTCCC,-0.0848
16,CCGCCGTA,0.354
17,CAACTCCG,0.486
18,CGCCGGTA,0.352
19,ACGACGGA,0.301
20,ACACCTGG,-0.243
21,AGAAAGAT,-0.103
22,AGCGCGGA,0.325
23,AGGCTCCG,0.39
24,TCCGGGCA,0.406
25,GTCTTACA,-0.252

row,Sequence,PBM E-score
1,TAAGGAAA,-0.131
2,CATCCGAC,0.289
3,TAAGGGCA,-0.144
4,ACTCAACT,0.0546
5,AATTCCAT,0.0569
6,CGCCAAAC,0.0632
7,AATCTTGA,-0.172
8,ACCCTTAT,-0.098
9,GAATCGCA,-0.0817
10,CTGGAGAC,-0.222
11,ATTAGCTC,-0.0566
12,ACGCTCCC,0.0269
13,CATCTCCA,0.0295
14,CATCGGCA,0.284
15,AATTCTCA,-0.13
16,AGCGGATA,0.287
17,TAGCCGGA,0.42
18,AGTCCGGG,0.44
19,CAGGTCCG,0.353
20,GGGAATAA,0.261
21,ATAAATAT,0.106
22,CTTGACAC,-0.193
23,AAGAAAGA,-0.0469
24,ACACCGAC,0.26
25,CATTTCCG,0.406

row,Sequence,PBM E-score
1,AGTTCACC,0.126
2,AGGAGCTA,-0.144
3,GCCTAGCA,-0.245
4,CCTACAGA,-0.256
5,AGCCGGCT,0.247
6,GTGGAATA,0.0653
7,GTCAACTA,-0.084
8,ATCAAGAC,-0.00757
9,GTATGCGA,-0.0635
10,CTTACCTC,-0.0434
11,ACGCCGGA,0.432
12,AGGAGCAC,-0.0853
13,CGGGCCCA,0.091
14,GCGGTGAC,0.0764
15,CGGACTTC,0.473
16,GATTTCTA,0.238
17,CAGTGTTC,-0.0124
18,CAGGAGTA,-0.0482
19,CTGTCGGA,0.404
20,GCCGGTGA,0.298
21,GGACACCA,0.0663
22,AACCGCAG,-0.0582
23,TAAAGAAA,0.0382
24,GAGGGAGA,-0.145
25,CATGCGGA,0.317

row,Sequence,PBM E-score
1,AAAAGCCT,-0.224
2,ACCAGATA,-0.0605
3,AACGGACT,0.328
4,CGGAGTCA,0.457
5,GATCCGTA,0.158
6,AGTATCTG,-0.207
7,CCCGACGA,0.213
8,ATCGTGAA,0.00733
9,GCATCGGC,0.308
10,ATGTCGGA,0.397
11,AGGTAGCA,-0.197
12,AAACCCGG,0.428
13,CATCCGAA,0.303
14,GACTCCGA,0.467
15,AGGCGCCG,0.206
16,CTCTTTTC,-0.0672
17,CGTCCAAA,0.14
18,ACGGGACC,0.0315
19,AAAAGCCG,0.388
20,GTCCGTAA,0.331
21,GTGGCAAC,-0.0372
22,GGCCGGAA,0.422
23,ACGAAAGA,-0.0168
24,ACTCTTCA,-0.191
25,CCGCACAC,0.0213

row,Sequence,PBM E-score
1,AAAGTCCT,0.226
2,GTCCGTCA,0.289
3,CTCGCGTC,0.0578
4,GCGATGCC,0.0401
5,AGCCGCCG,0.313
6,ACACATCA,0.0404
7,AGATCCGA,0.344
8,AGTATCAC,-0.0655
9,CGGAGTGC,0.438
10,CGGGCTGC,0.118
11,ACTCCACG,0.0682
12,AAGCGTCT,-0.176
13,CTCGTTCC,0.165
14,AGGTCCGC,0.333
15,CCCGGATA,0.351
16,AAGCTCCC,-0.139
17,GCATACCC,-0.0377
18,CGGCCTTC,0.394
19,ATGTACTC,-0.0177
20,TCTCGGAA,0.414
21,GCGTATAC,-0.00732
22,AACGGTCT,-0.0855
23,GATCCGAA,0.33
24,CATAGGAC,-0.146
25,TATTCGGA,0.408

row,Sequence,PBM E-score
1,ATCCGAAA,0.368
2,CTCGGAGA,0.449
3,CGGGAGCA,0.108
4,CAAGCAGG,0.00606
5,CGACTGCC,0.0706
6,ATCGGAAA,0.416
7,GTCCGAAA,0.426
8,CGTATTTA,0.0653
9,AATACCGT,0.211
10,AGGAAGTC,-0.156
11,CCGGACGC,0.364
12,AACCCCGG,0.458
13,CACTCGGA,0.329
14,AACTCGGA,0.392
15,CGCGACAA,0.106
16,CCCGCGGG,0.363
17,GCGGACAC,0.216
18,CTAGGCTA,-0.193
19,ATCTCAAC,-0.00641
20,AAAAAGAG,-0.21
21,CCTGTCCC,-0.128
22,AAGCCGGT,0.333
23,AACTGGGG,0.00524
24,GACGCTGA,-0.214
25,GCGGAGCC,0.394

row,Sequence,PBM E-score
1,ATAGTGAT,-0.203
2,CATCCGAG,0.193
3,ACGGACGG,0.209
4,ACGATCCG,0.283
5,GTCCGGCA,0.41
6,CGCCTCCA,0.0143
7,AGGCCGGG,0.258
8,GCACCGTA,0.0145
9,GGGAATAC,0.176
10,ATATTCCA,0.0484
11,ATGGGAGA,-0.309
12,CAAGCTGC,-0.103
13,AGCCGGGG,0.26
14,AAACACCT,-0.135
15,AGTCCGTG,0.343
16,CTATCTGA,-0.328
17,AAGACGCA,-0.074
18,CGGGCGGC,0.31
19,CGTCCGCC,0.319
20,CCGCCGCC,0.304
21,GTACCAGA,-0.28
22,CACCTCCC,-0.129
23,CCCCTGAA,-0.144
24,AGGGTTAG,-0.249
25,ACGATGGC,-0.144

row,Sequence,PBM E-score
1,CCCCGAGG,0.245
2,ACAGACCA,-0.0751
3,ATGTCGGC,0.0736
4,CAGGAGCG,-0.00543
5,GCCAGAGA,-0.194
6,CTCCCGGA,0.398
7,CCGCGCCC,0.191
8,AGGACATC,0.0899
9,GGGAGTGA,0.0441
10,TCCGCCGA,0.437
11,GTGGCCTA,-0.135
12,ATTGTCCG,0.452
13,CATTGCTA,-0.0953
14,AACTCTTC,-0.204
15,AGATTGGG,0.0161
16,GAGAAGAC,0.0429
17,AGTTCCTG,-0.0874
18,TGCGGAAA,0.334
19,ACTCCGCT,0.417
